ALOX12 inh: Primary qHTS assay for inhibitors of human arachidonate 12S-lipoxygenase (ALOX12): Round 2 | Potency, µM (titrated, usually from 108 µM), inactives show at the top dose activity change, negative = inhibition, actives largely listed as inhibitors | 580,000 tested, 1.1% active | Polyunsaturated fatty acid lipoxygenase ALOX12 (Homo sapiens), P18054 | purified 12hLO, xylenol orange hydroperoxide absorbance
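Hydroperoxide product was detected by ferrous iron/xylenol orange as the 573 to 405 nm absorbance ratio. Arachidonic acid at 40 uM (final) was turned over for 30 min at room temperature by 150 nM human 12hLO, pH 7.0 Hepes buffer, after 15 min compound preincubation.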
GCN5L2 inh: qHTS Assay for Inhibitors of GCN5L2 | AID 504327, 2011 | GCN5L2 HAT assay, ThioGlo1 CoA-SH fluorescence | Histone acetyltransferase KAT2A (Homo sapiens), Q92830 | Potency, µM (highest dose often 58.9 µM), for the others: at the highest dose activity change, negative = inhibition, usual class: inhibitors | 390,000 tested, 0.21% active
Target sequence (Q92830 whole entry, looked up): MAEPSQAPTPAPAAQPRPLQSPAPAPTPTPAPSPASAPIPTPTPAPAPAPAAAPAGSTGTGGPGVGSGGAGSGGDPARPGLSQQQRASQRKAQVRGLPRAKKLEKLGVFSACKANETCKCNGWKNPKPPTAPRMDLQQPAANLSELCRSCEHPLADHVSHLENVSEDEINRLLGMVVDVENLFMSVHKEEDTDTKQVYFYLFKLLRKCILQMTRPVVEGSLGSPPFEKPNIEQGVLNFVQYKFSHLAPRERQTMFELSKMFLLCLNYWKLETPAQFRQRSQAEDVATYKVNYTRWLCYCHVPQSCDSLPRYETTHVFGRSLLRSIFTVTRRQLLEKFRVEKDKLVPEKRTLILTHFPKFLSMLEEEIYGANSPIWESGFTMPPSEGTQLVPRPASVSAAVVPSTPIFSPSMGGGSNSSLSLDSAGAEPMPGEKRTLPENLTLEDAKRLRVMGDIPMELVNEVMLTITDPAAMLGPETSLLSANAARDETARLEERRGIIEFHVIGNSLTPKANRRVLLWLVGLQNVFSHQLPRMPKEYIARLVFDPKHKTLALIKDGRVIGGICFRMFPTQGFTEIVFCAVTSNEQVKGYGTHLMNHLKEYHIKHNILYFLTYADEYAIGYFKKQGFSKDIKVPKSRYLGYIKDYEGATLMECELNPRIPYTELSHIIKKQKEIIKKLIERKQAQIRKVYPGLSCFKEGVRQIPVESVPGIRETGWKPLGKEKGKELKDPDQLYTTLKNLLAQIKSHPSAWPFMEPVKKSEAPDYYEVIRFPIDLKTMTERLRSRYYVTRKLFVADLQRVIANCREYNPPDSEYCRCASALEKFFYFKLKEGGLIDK
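Free CoA generated was detected with ThioGlo1 (50uM) fluorescence at Ex340nm/Em540nm, read immediately and after 20 min at room temperature. Enzyme, 20 nM in HEPES pH 7.5 buffer, saw compounds 15 min before adding 75uM H3(1-25) peptide and 70uM acetyl-CoA.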
VDR inh: Inhibitors of the vitamin D receptor (VDR): qHTS. Vitamin D3 receptor (Homo sapiens), P11473. VDR-SRC2-3 peptide fluorescence polarization, 2 h. Potency, µM, inactives show max response, negative = inhibition, actives largely listed as inhibitors. 400,000 tested, 0.93% active. AID 504847, 2011
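Inhibition of the VDR/SRC2-3 peptide interaction is quantified by fluorescence polarization. Compounds (23 nl, pintool) incubate with the reagents for 2 hours at ambient room temperature.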
PLK1 PBD inh: qHTS for Inhibitors of PLK1-PDB (polo-like kinase 1 - polo-box domain): Primary Screen. AID 720504, 2013. Serine/threonine-protein kinase PLK1 (Homo sapiens), P53350. Potency, µM, for inactives: max response, negative = inhibition, actives largely listed as inhibitors. Plk1 PBD binding of FITC phosphopeptide, fluorescence polarization. 360,000 tested, 2.8% active; also: series mostly up to about 57 µM; nearly all actives have a fitted effect of over 65% in size
Active calls of the source: *; ? = inconclusive; . = no result shown; [ ] = remark or other dose. Shown are actives, neighbours in structure and some others; about 3% of the full set was active somewhere. Calls follow the shape of the dose curve; as a rule, active = well fitted curve in the direction sought with a large enough effect; inconclusive = small, poorly fitted or top-dose-only effect, or another doubt; inactive = no such curve, though single readings can be large; an effect the other way counts as inactive or inconclusive. % is scaled to controls: 0 for no effect and ±100 for the full control effect; potency is read from the fitted curve at half-maximal effect.

SMILES	ALOX12 inh	GCN5L2 inh	VDR inh	PLK1 PBD inh
COc1ccc(OCCn2c(NC(=O)c3cccs3)nc3ccccc32)cc1	23%	.	.	.
COCC(C)n1c(C)cc(C(=O)CSc2nc3nc(C)cc(C)n3n2)c1C (stereo not drawn)	-14%	.	.	.
CC[C@]12c3[nH]c4ccc(Cl)cc4c3CCN1C(=O)[C@@H](CC(=O)NCCC1=CCCCC1)C[C@@H]2C(=O)N1CCN(C(=O)c2ccco2)CC1	25µM*	-13%	2%	-1%
COc1cccc(-n2ccn(Cc3cccc(Cl)c3)c(=O)c2=O)c1	3%	.	.	.
O=C(NC1CCCC1)C(c1ccc(Cl)cc1)N1CCc2ccccc21 (stereo not drawn)	?	?	89µM*	0%
Cc1nccc(-c2cccc(NC(=O)c3nccnc3N)c2)n1	-24%	.	.	.
CC[N+](CC)(CC)CCCOC(=O)C1(c2ccccc2)CCCC1	20µM*	.	.	.
CC(C)N1C(=O)[C@@H]2[C@@H](CCN2C(=O)CSCC(=O)O)N(Cc2cccc(F)c2)C1=O	35µM*	.	.	.
O=[N+]([O-])c1cccc(-c2noc([C@@H]3Cc4nc[nH]c4CN3CC3CCCCC3)n2)c1	-9%[176 µM]	.	.	.
CCCN(CC(=O)Nc1ccccc1OC)C(=O)Cc1ccc2c(c1)CCC2	.	-2%	?	21µM*
CCOc1ccc(S(=O)(=O)N2CCCCC2)cc1NC(=O)Cc1cc(OC)c(OC)c(OC)c1	-4%	.	.	-7%
CCOC(=O)c1cn(-c2nc(-c3ccc(Cl)c(Cl)c3)cs2)c2c(F)c(N3CCOCC3)c(F)cc2c1=O	0%	2.5µM*	1%	0%
Cc1ccccc1Cn1cc(NC(=O)c2cc(C(C)C)on2)cn1	13%	.	.	.
COc1ccc2oc(=O)cc(CN3CCN(C(=O)c4c(F)cccc4F)CC3)c2c1	-4%	.	.	.
Cc1oc(-c2ccccc2)nc1COc1cc(Cl)ccc1Cl	-7%	.	.	.
COCCCNC(=O)N1CCC2(CC1)CC(N(Cc1ccc(F)cc1)C1CC1)CCO2 (stereo not drawn)	38%	.	.	.
O=C(Nc1cccc2cccnc12)c1cccc(S(=O)(=O)N2CCN(c3ccc(F)cc3)CC2)c1	-3%	.	.	.
O=C(COc1ncnc2c(Cl)cc(Cl)cc12)Nc1cccc(Cl)c1	-13%	.	.	.
COc1ccc(OC)c(/C=N\NC(=O)CSc2nnc(CCCc3ccc(OC)c(C)c3)o2)c1	2%	.	3%	-3%
Cn1c(=O)[nH]c(=O)c2c1nc([N+](=O)[O-])n2Cc1ccccc1	167%	-11%	?	2.4µM*
COc1ccc(CCNC(=O)CSc2ccc3ccccc3c2)cc1OC	?	-11%	?	-3%
O=C(C#Cc1ccccc1)c1ccccc1	-12%	.	.	3µM*
COc1ccc(Nc2nc(-c3ccc(F)cc3F)cs2)cc1	16µM*	.	.	.
CC(C)Oc1ccc2ccccc2c1/C=C(\C#N)c1nc2ccccc2[nH]1	10%	.	.	.
CC(C)c1nnc(NC(=O)C(Oc2ccccc2)c2ccccc2)s1 (stereo not drawn)	-11%	.	.	.
SMILES	ALOX12 inh	GCN5L2 inh	VDR inh	PLK1 PBD inh
CCCc1ccc(C(=O)/C=C/c2cc(OC)c(OC)c(OC)c2)cc1	-15%	.	.	.
COc1cccc(-c2nnn(CC(=O)N3CCC(c4nc5ccccc5s4)CC3)n2)c1	3%	.	.	.
COc1ccc(-n2c(=O)c(CCc3ccccc3)nc3cnc(N4CCN(C)CC4)nc32)cc1	13µM*	-5%	-3%	.
C=CCOc1ccc(-c2nc3c(c(=O)[nH]c(=O)n3CCCC)n2C)cc1OC	-5%	-1%	?	21µM*
Cc1cc(C)n(-c2cc(Cl)ccc2[N+](=O)[O-])n1	3%	-4%	-5%	27µM*
COc1cccc(-c2nnc(SCC(=O)OC(C)C)n2Cc2ccco2)c1	1%	-1%	-13%	27µM*
Cc1ccccc1Nc1nc(-c2ccccc2)c(C(=O)Nc2cccnc2)s1	0%	-6%	-12%	30µM*
NC(=S)NN=C1c2ccccc2-c2c(F)c(F)c(F)c(F)c21	?	.	79µM*	8.4µM*
CCOc1ccc(-n2ccn3c(SC(CC)C(=O)Nc4cc(C)ccc4C)nnc3c2=O)cc1 (stereo not drawn)	-14%	.	.	.
CCC(=O)Nc1sc(Cc2ccccc2)c(C)c1C(N)=O	-24%	-15%	-9%	27µM*
CCOC(=O)C1CCCN(c2ccc(NC(=O)c3snc4c(=O)[nH]c(C)nc34)cc2)C1 (stereo not drawn)	10%	2.5µM*	-1%	-3%
CCNc1nc(-c2ccc(Br)cc2)cs1	-14%	.	.	.
Cc1ccc(CNC(=O)CCS(=O)(=O)c2ccc(Br)cc2)cc1	11%	?	-15%	17µM*
Cc1c(Cc2ccccc2)sc(N)c1C(N)=O	.	-8%	.	.
COc1cccc(C(=O)N2CCC3(CC2)NC(=O)N(c2ccc(F)cc2)N3)c1OC	4µM*	.	.	.
O=C(O)COc1ccccc1C=NNc1ccc([N+](=O)[O-])cc1S(=O)(=O)Nc1ccc(Cl)cc1	35µM*	?	?	24µM*
N#CC1=C(N)OC2=C(C(=O)CC(c3ccccc3)C2)C1c1ccccc1C(F)(F)F (stereo not drawn)	-3%	.	.	.
NC(=S)NNC(=O)[C@@H]1CCCC[C@@H]1C(=O)O	.	-7%	-16%	21µM*
N#Cc1ccccc1COC(=O)c1ccc(COc2ccccc2)o1	-3%	.	.	.
CC(NC(=O)C12CC3CC(CC(C3)C1)C2)c1cccs1 (stereo not drawn)	-34%	.	.	.
COCCN(CCOC)Cc1cc(=O)oc2cc(OC)ccc12	?	.	.	2%
Cc1cccc(N2CCN(C(=S)c3ccc([N+](=O)[O-])cc3)CC2)c1	-27%	-17%	?	4.7µM*
CCCSc1oc(-c2ccco2)nc1S(=O)(=O)c1ccc(Cl)cc1	40µM*	-11%	1%	.
COCC(=O)Nc1cc(C)cn(Cc2c(F)cccc2Cl)c1=O	3%	1%	?	3.4µM*
COc1cccc(N2CCN(c3ccc4nnc(CCC(=O)Nc5cccc(C(C)=O)c5)n4n3)CC2)c1	-7%	-5%	?	21µM*
SMILES	ALOX12 inh	GCN5L2 inh	VDR inh	PLK1 PBD inh
CC(=O)c1cccc(NC(=S)NC(=O)c2cccc(C)c2)c1	32µM*	3%	-19%	-12%
CC(C)NCCCCOc1cccc(Br)c1	?	-2%	?	19µM*
O=C(O)c1cc(Cl)c2ccccc2c1O	-24%	-1%	-13%	-30%
CC(=O)c1ccc(N2CCN(C(=O)c3ccco3)CC2)c(F)c1	22%	-4%	6%	19µM*
CC(OC(=O)c1cc(C2CC2)nn1-c1ccccc1)C(=O)Nc1ccc2c(c1)OCCO2 (stereo not drawn)	-13%	.	.	.
Cn1c(N2CCN(C(=O)Nc3ccc(C(F)(F)F)cc3)CC2)nc2ccccc21	-2%	-11%	?	11µM*
CCN(CC)CCCNC(=O)c1cn(CC)c2ccc(S(=O)(=O)N3CCc4ccccc4C3)cc2c1=O	?	-3%	1%	3%
Cc1cc(C)cc(NC(=O)NCc2c(C)nn(C)c2C)c1	0%	.	.	.
COc1ccccc1-c1nnc(SCC(=O)Nc2oc(C)c3c(C)n[nH]c(=O)c23)n1C	-24%	-5%	-3%	-13%
CCN(CC)CCNCc1cc(Br)ccc1OCC(=O)NCc1ccccc1	28µM*	0%	8%	-10%
